Screen size: about 5,500 compounds; about 2,000 (36%) were called active. Not shown: some 18% with an inconclusive outcome. No stated cut-off is given here; in the data, active means normalized growth mostly below about 0.91 (no sharp cut-off); inconclusive means no clear call, values can overlap the other calls; inactive means mostly above about 0.92. The list shows a part of the results.
Assay: chemical genetic growth profiling, strain panel (AID 1159580);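 further: tested at 20 µM; growth read once vehicle control cultures reached saturation at 30 °C; 1 = growth at the plate median or of vehicle wells; lower values mean less growth of the strain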
Details: growth OD

Measured: normalized growth

CCOC(=O)C(Cc1ccc(O)cc1)NC(C)=O (configuration not stated)
inactive: S. cerevisiae deletion strains, locus YJR075W, strain HOC1, hits give low values 1.01 | S. cerevisiae deletion strains, locus YKL009W, strain mrt4, hits give low values 0.996 | S. cerevisiae deletion strains, locus YKL068W, hits give low values 1 | S. cerevisiae deletion strains, locus YKL085W, strain MDH1 (second series), hits give low values 1 | S. cerevisiae deletion strains, locus YKL085W, strain MDH1, hits give low values 1 | S. cerevisiae deletion strains, locus YKL160W, strain elf1, hits give low values 1.02 | S. cerevisiae deletion strains, locus YKL190W, strain CNB1, hits give low values 1.01 | S. cerevisiae deletion strains, locus YKR001C, strain vps1, hits give low values 0.995 | S. cerevisiae deletion strains, locus YKR026C, strain gcn3, hits give low values 1 | S. cerevisiae deletion strains, locus YKR091W, strain srl3, hits give low values 1 | S. cerevisiae deletion strains, locus YLL001W, strain dnm1, hits give low values 1.01 | S. cerevisiae deletion strains, locus YLL026W, hits give low values 0.997 | S. cerevisiae deletion strains, locus YLL041C, strain sdh2, hits give low values 1 | S. cerevisiae deletion strains, locus YLR027C, strain aat2, hits give low values 1 | S. cerevisiae deletion strains, locus YLR039C, strain RIC1, hits give low values 1.03 | S. cerevisiae deletion strains, locus YLR058C, strain SHM2, hits give low values 1.02 | S. cerevisiae deletion strains, locus YLR102C, strain apc9, hits give low values 1.01 | S. cerevisiae deletion strains, locus YLR113W, strain HOG1, hits give low values 1.01 | S. cerevisiae deletion strains, locus YLR221C, strain rsa3, hits give low values 0.987 | S. cerevisiae deletion strains, locus YLR258W, strain gsy2, hits give low values 1.01 | S. cerevisiae deletion strains, locus YLR262C, strain YPT6 (second series), hits give low values 0.968 | S. cerevisiae deletion strains, locus YLR262C, strain YPT6, hits give low values 1.01 | S. cerevisiae deletion strains, locus YLR268W, strain sec22, hits give low values 1.01 | S. cerevisiae deletion strains, locus YLR320W, strain mms22, hits give low values 0.994 | S. cerevisiae deletion strains, locus YLR330W, strain CHS5, hits give low values 1.01 | S. cerevisiae deletion strains, locus YLR342W, strain FKS1 (second series), hits give low values 1.07 | S. cerevisiae deletion strains, locus YLR342W, strain FKS1, hits give low values 1.01 | S. cerevisiae deletion strains, locus YLR357W, strain rsc2, hits give low values 1.01 | S. cerevisiae deletion strains, locus YLR370C, strain arc18, hits give low values 1 | S. cerevisiae deletion strains, locus YLR371W, strain rom2, hits give low values 1.02 | S. cerevisiae deletion strains, locus YLR384C, strain iki3, hits give low values 1 | S. cerevisiae deletion strains, locus YLR418C, strain cdc73, hits give low values 1 | S. cerevisiae deletion strains, locus YML016C, strain PPZ1, hits give low values 1.01 | S. cerevisiae deletion strains, locus YML032C, strain rad52, hits give low values 0.989 | S. cerevisiae deletion strains, locus YML120C, strain ndi1, hits give low values 1.01 | S. cerevisiae deletion strains, locus YML124C, strain tub3, hits give low values 0.999 | S. cerevisiae deletion strains, locus YMR058W, strain fet3, hits give low values 1.01 | S. cerevisiae deletion strains, locus YMR078C, strain ctf18, hits give low values 1.01 | S. cerevisiae deletion strains, locus YMR125W, strain sto1, hits give low values 0.995 | S. cerevisiae deletion strains, locus YMR129W, hits give low values 1.01 | S. cerevisiae deletion strains, locus YMR205C, strain PFK2, hits give low values 0.997 | S. cerevisiae deletion strains, locus YMR223W, strain ubp8, hits give low values 0.987 | S. cerevisiae deletion strains, locus YMR231W, strain pep5, hits give low values 1.01 | S. cerevisiae deletion strains, locus YMR263W, strain SAP30, hits give low values 1.01 | S. cerevisiae deletion strains, locus YMR307W, strain GAS1, hits give low values 1.06 | S. cerevisiae deletion strains, locus YNL067W, strain RPL9B, hits give low values 1.02 | S. cerevisiae deletion strains, locus YNL071W, strain lat1, hits give low values 1 | S. cerevisiae deletion strains, locus YNL128W, strain TEP1, hits give low values 1.02 | S. cerevisiae deletion strains, locus YNL153C, strain GIM3, hits give low values 1.01 | S. cerevisiae deletion strains, locus YNL183C, strain NPR1, hits give low values 0.879 | S. cerevisiae deletion strains, locus YNL209W, strain ssb2, hits give low values 0.996 | S. cerevisiae deletion strains, locus YNL233W, strain BNI4, hits give low values 1.01 | S. cerevisiae deletion strains, locus YNL248C, strain rpa49, hits give low values 0.999 | S. cerevisiae deletion strains, locus YNL250W, strain rad50, hits give low values 0.992 | S. cerevisiae deletion strains, locus YNL271C, strain bni1, hits give low values 0.993 | S. cerevisiae deletion strains, locus YNL298W, strain CLA4, hits give low values 1.01 | S. cerevisiae deletion strains, locus YNL307C, strain MCK1, hits give low values 1 | S. cerevisiae deletion strains, locus YNL322C, strain KRE1 (second series), hits give low values 1.05 | S. cerevisiae deletion strains, locus YNL322C, strain KRE1, hits give low values 1.01 | S. cerevisiae deletion strains, locus YNR049C, strain mso1, hits give low values 1.02 | S. cerevisiae deletion strains, locus YNR052C, strain pop2, hits give low values 0.993 | S. cerevisiae deletion strains, locus YOL006C, strain TOP1, hits give low values 1.06 | S. cerevisiae deletion strains, locus YOL012C, strain htz1 0.841 | S. cerevisiae deletion strains, locus YOL147C, strain pex11, hits give low values 0.997 | S. cerevisiae deletion strains, locus YOR001W, strain rrp6, hits give low values 0.949 | S. cerevisiae deletion strains, locus YOR061W, strain CKA2, hits give low values 1.02 | S. cerevisiae deletion strains, locus YOR069W, strain VPS5, hits give low values 1.01 | S. cerevisiae deletion strains, locus YOR070C, strain gyp1, hits give low values 1 | S. cerevisiae deletion strains, locus YOR080W, strain dia2, hits give low values 1.01 | S. cerevisiae deletion strains, locus YOR083W, strain WHI5, hits give low values 1.03 | S. cerevisiae deletion strains, locus YOR106W, strain vam3, hits give low values 1.04 | S. cerevisiae deletion strains, locus YOR136W, strain idh2, hits give low values 0.989 | S. cerevisiae deletion strains, locus YOR144C, strain elg1, hits give low values 1.01 | S. cerevisiae deletion strains, locus YOR184W, strain ser1, hits give low values 1.01 | S. cerevisiae deletion strains, locus YOR231W, strain MKK1, hits give low values 0.971 | S. cerevisiae deletion strains, locus YOR265W, strain rbl2, hits give low values 1 | S. cerevisiae deletion strains, locus YOR270C, strain vph1, hits give low values 1 | S. cerevisiae deletion strains, locus YOR290C, strain snf2, hits give low values 1.03 | S. cerevisiae deletion strains, locus YOR316C, strain cot1, hits give low values 1.02 | S. cerevisiae deletion strains, locus YPL051W, strain arl3, hits give low values 1.03 | S. cerevisiae deletion strains, locus YPL055C, strain LGE1, hits give low values 1.01 | S. cerevisiae deletion strains, locus YPL078C, strain atp4, hits give low values 1.02 | S. cerevisiae deletion strains, locus YPL106C, strain sse1, hits give low values 1.03 | S. cerevisiae deletion strains, locus YPL240C, strain hsp82, hits give low values 1 | S. cerevisiae deletion strains, locus YPL241C, strain CIN2, hits give low values 1.01 | S. cerevisiae deletion strains, locus YPL256C, strain CLN2, hits give low values 0.93 | S. cerevisiae deletion strains, locus YPR119W, strain clb2, hits give low values 1.01 | S. cerevisiae deletion strains, locus YPR141C, strain kar3, hits give low values 0.995 | S. cerevisiae deletion strains, locus YPR163C, strain tif3, hits give low values 1 | S. cerevisiae deletion strains, locus YPR167C, strain met16, hits give low values 1 | S. cerevisiae deletion strains, strain wtn01, hits give low values 1.01 | S. cerevisiae strains, strain wild type, hits give low values 1.01
